In PubChem BioAssay (Tox21):
Results filed as inconclusive are left out. The source made the active and inactive calls. Unless noted, the call rests on the fitted dose curve; in most records, active means well fitted curve in the direction sought with a large enough effect in the repeat runs; inconclusive means weak or mixed curves; inactive means no such curve, though single readings can be large; an effect the other way counts as inactive or inconclusive. Non-standard residues stand in square brackets, D forms with d. Residues, ends and D or L forms follow the SMILES beside them. *: point of attachment. Sta = CC(C)C[C@H](N)[C@@H](O)CC(=O)O; Isovaleryl = CC(C)CC(=O)*

Columns and labels:
[1] = molecular target: Peroxisome proliferator-activated receptor delta (Homo sapiens) (UniProt Q03181); assay: qHTS assay to identify small molecule agonists of the peroxisome proliferator-activated receptor delta (PPARd) signaling pathway (AID 743212; calls by dose curve;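 further: HEK293H cells with PPARd UAS beta-lactamase reporter GeneBLAzer system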)
In short: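 Beta-lactamase reporter readout: a ratiometric FRET signal from the LiveBLAzer substrate after 2 h at room temperature. Compound exposure at 37 °C in PPARδ-bla HEK293H cells driven by an upstream activator sequence.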

[2] = qHTS assay to identify small molecule antagonists of the peroxisome proliferator-activated receptor delta (PPARd) signaling pathway - cell viability counter screen (AID 743213); further: nearly all actives have a fitted effect of over 50% in size
In short: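 CellTiter-Glo was added to PPARd-bla HEK293H wells following 17 h compound treatment in the presence of 300 nM L165041. Luminescence was recorded after 30 min at room temperature.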

[3] = molecular target: Peroxisome proliferator-activated receptor delta (Homo sapiens) (UniProt Q03181); assay: qHTS assay to identify small molecule antagonists of the peroxisome proliferator-activated receptor delta (PPARd) signaling pathway (AID 743215; active means well fitted inhibition curve with a large enough effect in the signal ratio in the repeat runs, not every such curve was filed as active; the % refers to the signal ratio;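 further: cells stimulated with agonist L165041 at 300 nM final during compound exposure; series mostly up to about 62 µM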)
In short: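 Here, a reporter line (HEK293H, beta-lactamase under a UAS) measures PPARd signaling. Compounds are tested against agonist L165041 at 300 nM final concentration over 17 h at 37 C, with fluorescence read after substrate.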

[4] = qHTS assay to identify small molecule agonists of the farnesoid-X-receptor (FXR) signaling pathway - cell viability counter screen (AID 743218); further: nearly all actives have a fitted effect of over 45% in size
In short: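 Quantitative HTS counter screen measuring ATP-based viability via CellTiter-Glo luminescence in HEK 293T cells carrying a UAS-driven beta-lactamase reporter, after 16 h compound exposure at 37 C.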

[5] = qHTS assay to identify small molecule antagonists of the farnesoid-X-receptor (FXR) signaling pathway - cell viability counter screen (AID 743221; active means well fitted cell-killing curve with a large enough effect in the repeat runs, not every such curve was filed as active; further: nearly all actives have a fitted effect of over 50% in size)
In short: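 Cytotoxicity is taken from ATP luminescence (CellTiter-Glo, 30 min, room temperature) in FXR-bla HEK 293T cells previously incubated 16 h at 37 C with compound and chenodeoxycholic acid at 50 uM final.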

[6] = molecular target: Vitamin D3 receptor (Homo sapiens) (UniProt P11473); assay: qHTS assay to identify small molecule agonists of the vitamin D receptor (VDR) signaling pathway (AID 743222; calls by dose curve)
In short: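 Tox21 cell reporter format: VDR-bla line, 16 h compound exposure in 5% CO2 at 37C, then fluorescence intensity after 2 h with LiveBLAzer B/G FRET substrate.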

[7] = molecular target: Vitamin D3 receptor (Homo sapiens) (UniProt P11473); assay: qHTS assay to identify small molecule antagonists of the vitamin D receptor (VDR) signaling pathway (AID 743223; active means well fitted inhibition curve with a large enough effect in the signal ratio in the repeat runs, not every such curve was filed as active; the % refers to the signal ratio)
In short: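 Quantitative HTS in VDR-bla reporter cells stimulated with 1alpha,25-dihydroxyvitamin D3, 3 nM final. Compound exposure 16 h, 37C, 5% CO2. Read-out: beta-lactamase FRET substrate fluorescence, 2 h RT.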

[8] = qHTS assay to identify small molecule agonists of the vitamin D receptor (VDR) signaling pathway - cell viability counter screen (AID 743224); further: series mostly up to about 63 µM; nearly all actives have a fitted effect of over 50% in size
In short: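 CellTiter-Glo viability readout on VDR-bla cells, measured after 16 h of compound treatment at 37C in the same wells.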

[9] = molecular target: Bile acid receptor (Homo sapiens) (UniProt Q96RI1); assay: qHTS assay to identify small molecule agonists of the farnesoid-X-receptor (FXR) signaling pathway (AID 743220; active means well fitted activation curve with a large enough effect in the signal ratio in the repeat runs, not every such curve was filed as active; the % refers to the signal ratio)
In short: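 FXR-UAS-bla HEK 293T cells carrying a UAS-driven beta-lactamase reporter were plated for 5 h at 37C/5% CO2, then exposed to DMSO-dissolved Tox21 10K compounds for 16 h at 37C. A LiveBLAzer B/G FRET substrate was loaded for 2 h at room temperature before fluorescence reading.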

[10] = molecular target: Bile acid receptor (Homo sapiens) (UniProt Q96RI1); assay: qHTS assay to identify small molecule antagonists of the farnesoid-X-receptor (FXR) signaling pathway (AID 743217; active means well fitted inhibition curve with a large enough effect in the signal ratio in the repeat runs, not every such curve was filed as active; the % refers to the signal ratio)
In short: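 Test compounds are pin-transferred onto FXR-bla HEK 293T cells, then chenodeoxycholic acid is added at 50 uM final. After 16 h at 37 °C, LiveBLAzer B/G substrate is applied for 2 h at room temperature and fluorescence read.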

Measured: outcome

Chain of Vitamin D3 receptor (Homo sapiens) (P11473 whole entry, looked up): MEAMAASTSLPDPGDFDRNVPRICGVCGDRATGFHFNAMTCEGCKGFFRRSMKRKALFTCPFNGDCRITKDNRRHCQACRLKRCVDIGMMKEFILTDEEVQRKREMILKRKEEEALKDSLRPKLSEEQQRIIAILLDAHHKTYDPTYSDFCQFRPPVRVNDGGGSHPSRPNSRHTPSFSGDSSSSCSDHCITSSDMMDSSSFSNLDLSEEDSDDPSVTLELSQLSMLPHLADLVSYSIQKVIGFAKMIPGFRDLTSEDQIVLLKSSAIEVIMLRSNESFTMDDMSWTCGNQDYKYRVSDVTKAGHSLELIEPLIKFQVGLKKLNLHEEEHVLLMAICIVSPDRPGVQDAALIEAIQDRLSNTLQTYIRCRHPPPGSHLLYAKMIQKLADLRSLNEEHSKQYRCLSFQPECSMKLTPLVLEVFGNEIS
Chain of Bile acid receptor (Homo sapiens) (Q96RI1 whole entry, looked up): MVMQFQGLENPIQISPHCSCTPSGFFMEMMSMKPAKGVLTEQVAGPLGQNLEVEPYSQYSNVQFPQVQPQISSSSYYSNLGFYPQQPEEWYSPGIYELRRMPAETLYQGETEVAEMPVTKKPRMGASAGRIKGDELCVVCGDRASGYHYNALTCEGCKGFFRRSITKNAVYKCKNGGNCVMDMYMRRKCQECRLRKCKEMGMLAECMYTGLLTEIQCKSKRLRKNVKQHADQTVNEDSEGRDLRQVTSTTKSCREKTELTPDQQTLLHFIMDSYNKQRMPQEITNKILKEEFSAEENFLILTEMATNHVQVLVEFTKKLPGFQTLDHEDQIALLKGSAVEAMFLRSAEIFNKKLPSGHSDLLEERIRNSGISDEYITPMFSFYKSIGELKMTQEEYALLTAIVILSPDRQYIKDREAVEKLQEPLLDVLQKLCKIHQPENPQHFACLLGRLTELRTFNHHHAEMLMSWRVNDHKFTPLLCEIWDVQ
Chain of Peroxisome proliferator-activated receptor delta (Homo sapiens) (Q03181 whole entry, looked up): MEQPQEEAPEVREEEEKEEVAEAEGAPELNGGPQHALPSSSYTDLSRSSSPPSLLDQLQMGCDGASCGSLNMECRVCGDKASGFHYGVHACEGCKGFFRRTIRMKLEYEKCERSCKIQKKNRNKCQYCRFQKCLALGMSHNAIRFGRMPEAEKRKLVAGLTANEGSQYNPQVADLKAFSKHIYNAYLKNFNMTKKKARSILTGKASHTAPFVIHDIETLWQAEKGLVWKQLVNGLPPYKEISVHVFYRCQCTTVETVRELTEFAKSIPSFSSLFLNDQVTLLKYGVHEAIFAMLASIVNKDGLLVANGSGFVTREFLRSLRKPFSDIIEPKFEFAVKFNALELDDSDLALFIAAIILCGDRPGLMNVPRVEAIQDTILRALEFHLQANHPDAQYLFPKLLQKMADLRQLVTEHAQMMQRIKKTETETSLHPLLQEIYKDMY

O=C1Nc2ccccc2C1=O
inactive: [1] | [2] | [3] | [4] | [5] | [6] | [7] | [8]

O=c1c(O)c(O)c1=O
inactive: [1] | [2] | [3] | [4] | [5] | [6] | [7] | [8]

CCCC(=O)CC
inactive: [1] | [2] | [3] | [4] | [5] | [6] | [7] | [8]

C=CC(=O)CC
inactive: [1] | [2] | [3] | [4] | [9] | [5] | [6] | [7] | [8]

CCOC(=O)c1ccc(N(C)C)cc1
inactive: [1] | [2] | [3] | [4] | [5] | [6] | [7] | [8]

CC(C)OC(=O)C(C(=O)OC(C)C)=C1SC=CS1
inactive: [1] | [2] | [3] | [4] | [5] | [6] | [7] | [8]

O=CN1CCCCC1
inactive: [1] | [2] | [3] | [4] | [5] | [6] | [7] | [8]

CC(O)CCCCn1c(=O)c2c(ncn2C)n(C)c1=O (stereo unspecified)
inactive: [1] | [2] | [3] | [4] | [5] | [6] | [7] | [8]

CCN1CCN(C(=O)N[C@@H](C(=O)N[C@@H]2C(=O)N3[C@@H]2SC(C)(C)[C@H]3C(=O)O)c2ccccc2)C(=O)C1=O
inactive: [1] | [2] | [3] | [10] | [5] | [6] | [7]

CN1CCN(C(=O)C2CCCCC2)CC1
inactive: [1] | [2] | [3] | [10] | [9] | [5] | [6] | [7] | [8]

CC(C)CC(=O)N[C@H](C(=O)N[C@H](C(=O)N[C@@H](CC(C)C)[C@@H](O)CC(=O)N[C@@H](C)C(=O)N[C@@H](CC(C)C)[C@@H](O)CC(=O)O)C(C)C)C(C)C (Isovaleryl-VV[Sta]A[Sta]-OH)
inactive: [1] | [2] | [3] | [4] | [5] | [6] | [7] | [8]

COC(=O)N/N=C/c1c[n+]([O-])c2ccccc2[n+]1[O-]
inactive: [1] | [2] | [3] | [10] | [9] | [5] | [8]

Nc1cc(S(=O)(=O)O)ccc1O
inactive: [1] | [2] | [3] | [4] | [5] | [6] | [7] | [8]

COC(=O)/C=C(\C)CCC=C(C)C
inactive: [1] | [2] | [3] | [4] | [5] | [6] | [7]

O=C(OOC(=O)c1ccccc1)c1ccccc1
inactive: [1] | [2] | [3] | [4] | [5]

C=CC(C)(CCC=C(C)C)OC(=O)C(C)C (stereo unspecified)
inactive: [1] | [2] | [3] | [4] | [5] | [6] | [7] | [8]

BrCCOc1ccccc1
inactive: [1] | [2] | [3] | [10] | [9] | [5] | [6] | [7] | [8]

N=C(N)N
inactive: [1] | [2] | [3] | [4] | [5]

CCN(CC)CC
inactive: [1] | [2] | [3] | [10] | [4] | [5] | [6] | [7] | [8]

CN(C)c1ccncc1
inactive: [1] | [2] | [3] | [4] | [5] | [6] | [7] | [8]

CCCCS
inactive: [1] | [2] | [3] | [4] | [5] | [6] | [7] | [8]

CCCCCCC(=O)c1ccccc1
inactive: [1] | [2] | [3] | [10] | [9] | [5] | [8]

COc1cc(NS(=O)(=O)c2ccc(N)cc2)ncn1
inactive: [1] | [2] | [3] | [4] | [5]

CC(=O)SC[C@@H](C)C(=O)N1CCC[C@H]1C(=O)N[C@@H](Cc1ccccc1)C(=O)O
inactive: [1] | [2] | [3] | [10] | [9] | [5] | [6] | [7] | [8]

CCc1ncc(C)[nH]1
inactive: [1] | [2] | [3] | [4] | [9] | [5] | [6] | [7] | [8]

O=C(O)CCCCCCCCCC(=O)O
inactive: [1] | [2] | [3] | [4] | [5] | [6] | [7] | [8]

N#Cc1cc(NC(=O)C(=O)O)c(Cl)c(NC(=O)C(=O)O)c1
inactive: [1] | [2] | [3] | [4] | [5] | [6] | [7] | [8]

O=C[C@@H](O)[C@H](O)[C@H](O)CO
inactive: [1] | [2] | [3] | [4] | [5] | [8]

CCOC(=O)[C@H](CCc1ccccc1)N[C@H]1CS[C@H](c2cccs2)CN(CC(=O)O)C1=O
inactive: [1] | [2] | [3] | [4] | [5] | [8]
